# USP10 block: blocks human USP10 ubiquitin-rhodamine cleavage; inhibition, % at 20 µM; purified USP10, Ub-rhodamine fluorescence, 60 min; Q14694; 47,000 tested, 1.1% active; AID 1645856
# Target sequence (Q14694 whole entry, looked up): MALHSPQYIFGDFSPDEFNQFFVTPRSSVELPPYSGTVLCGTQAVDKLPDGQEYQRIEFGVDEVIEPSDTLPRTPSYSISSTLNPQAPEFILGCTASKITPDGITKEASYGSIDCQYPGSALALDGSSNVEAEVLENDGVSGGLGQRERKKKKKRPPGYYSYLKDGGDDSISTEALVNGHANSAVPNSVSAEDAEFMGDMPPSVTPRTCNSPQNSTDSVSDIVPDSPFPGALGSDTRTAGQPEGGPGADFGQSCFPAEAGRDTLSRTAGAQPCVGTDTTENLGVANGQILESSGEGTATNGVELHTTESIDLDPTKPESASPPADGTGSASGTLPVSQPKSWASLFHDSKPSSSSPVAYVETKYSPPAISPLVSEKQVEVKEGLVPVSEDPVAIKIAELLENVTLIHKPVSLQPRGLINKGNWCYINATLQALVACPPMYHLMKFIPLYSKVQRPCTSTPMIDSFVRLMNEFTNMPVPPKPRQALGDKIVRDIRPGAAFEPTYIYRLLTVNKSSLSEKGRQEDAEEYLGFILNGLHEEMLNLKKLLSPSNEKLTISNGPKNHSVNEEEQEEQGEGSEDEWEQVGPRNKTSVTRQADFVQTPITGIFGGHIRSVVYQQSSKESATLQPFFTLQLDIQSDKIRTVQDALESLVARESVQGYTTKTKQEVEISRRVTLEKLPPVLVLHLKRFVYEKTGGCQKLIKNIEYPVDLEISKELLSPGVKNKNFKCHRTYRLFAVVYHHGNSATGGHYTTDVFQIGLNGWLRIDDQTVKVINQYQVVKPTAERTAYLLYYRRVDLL
# OTUD3 block: human OTUD3 deubiquitinase inhibition; Q5T2D3; purified OTUD3, Ub-rhodamine fluorescence, 2 h; inhibition, % at 25 µM; 47,000 tested, 0.7% active; AID 1645858
# USP28 inh: human USP28 deubiquitinase inhibition | AID 1645857 | 47,000 tested, 3% active | purified USP28, Ub-rhodamine cleavage fluorescence, 30 min | inhibition, % at 25 µM | Q96RU2
# USP17 block: human USP17-like deubiquitinase inhibition | purified USP17, Ub-rhodamine cleavage fluorescence, 3 h | 47,000 tested, 6.5% active | inhibition, % at 50 µM | AID 1645855 | A8MUK1
# USP30 inh: human USP30 deubiquitinase inhibition | inhibition, % at 25 µM | 47,000 tested, 5.3% active | purified USP30, Ub-rhodamine cleavage fluorescence | AID 1645860
# USP8 block: inhibitors of human USP8 deubiquitinase; AID 1645853; purified USP8, Ub-rhodamine cleavage fluorescence, 30 min; P40818; 47,000 tested, 4.2% active; inhibition, % at 20 µM
# Hits are given with their value; - = inactive; . = not tested or not shown. Compounds with a hit are over-represented: about 13% of the library has one in this group of screens. Cut-off read from the data, not from the text of the source: active = inhibition above about 30%; inactive = the rest.
SMILES,USP10 block,OTUD3 block,USP28 inh,USP17 block,USP30 inh,USP8 block
CC(=O)Nc1ccc(NC(=O)c2ccc3c(c2)CC(c2ccccc2)OC3=O)cc1 (centres undefined),-,-,-,-,-,34
Cn1nc(C(=O)N2CCN(c3ccccn3)CC2)c2c1-c1ccsc1CC2,-,-,-,-,-,-
Cc1nn(-c2ccccc2)c2c1nc(CCC(=O)NC1CC1)c(=O)n2C,-,-,-,-,-,-
Cc1ccc(-c2ncc(NC(=O)COc3ccc(F)cc3)cn2)cc1,-,-,-,-,-,-
Nc1cc(C2CCN(C(=O)CCCc3ccccc3)CC2)no1,-,-,.,-,.,-
O=C(CCCn1c(=O)[nH]c2ccc(Br)cc2c1=O)N1CCc2ccccc2C1,-,-,-,-,31,-
CCc1nc(-c2noc3ccc(C(=O)N(C)C)cc23)co1,-,-,-,-,-,-
Cc1cccc(NC(=O)CSc2nnc(-c3cccnc3)o2)c1C,-,-,-,-,-,-
COc1cccc2c1C(=O)c1ccc3c(c1C2=O)C(=O)C[C@@H](C)[C@@H]3O,-,-,-,45,-,-
COc1ccc(N2CC(C(=O)Nc3c(C)cccc3C)CC2=O)cc1 (centres undefined),-,-,-,-,-,-
CCN(C(=O)c1cccc(Cn2ccnc2C)c1)[C@H]1C[C@@H](c2ccccc2)OC2(CCNCC2)C1,-,-,-,-,-,-
CN1Cc2[nH]cnc2C[C@H]1C(=O)N1CCC(Cc2ccccc2)CC1,-,-,-,-,-,-
O=C(Cc1ccc(Br)cc1)Nc1ccc2c(c1)OCO2,-,-,-,44,-,-
Cc1ccc(Cn2nnc3c(=O)[nH]c(C4CCN(S(=O)(=O)c5ccc(S(=O)(=O)NC6CC6)cc5)CC4)nc32)cc1,-,-,-,-,42.6,-
O=C(C1CCOC1)N1CCC2(CC1)CN(c1cccnc1)c1ccccc12 (centres undefined),-,-,-,.,49,-
O=C(NCCC1=CCCCC1)c1cc(=O)[nH]c2ccccc12,-,-,-,-,-,-
O=C(Nc1cccc(F)c1)c1c(O)c2cnn(Cc3ccccc3)c2[nH]c1=O,-,-,-,-,-,61.5
CCOc1ncccc1C(=O)Nc1ccnn1Cc1ccc(C)s1,-,-,-,-,-,-
O=C1c2ccccc2-c2nnc(-c3ccncc3)cc21,-,-,-,47.1,33.8,95.0
CC(NCc1nnc(-c2ccc(C(C)(C)C)cc2)o1)c1ccccc1 (centres undefined),-,-,-,-,-,-
O=C1COc2ccc(C(=O)c3ccccc3C(=O)NC3CC3)cc2N1,-,-,.,-,.,-
CCOC(=O)N1CCN(C(=O)c2cc(S(=O)(=O)N3CCOCC3)ccc2OC)CC1,-,-,-,-,-,-
Cc1cn2c(=O)cc(COC(=O)c3ccccc3Cl)nc2s1,-,-,-,-,-,-
CCN(CC)C(=O)Cn1cc(C(=O)C(=O)NCc2ccccc2Cl)c2ccccc21,-,-,-,-,45,-
CC(C(=O)NCc1ccc2c(c1)OCO2)N1CCN(c2ccc(O)cc2)CC1 (centres undefined),-,-,-,73.3,-,59.6
SMILES,USP10 block,OTUD3 block,USP28 inh,USP17 block,USP30 inh,USP8 block
Cc1ccccc1OCc1nc2c3cnn(C)c3ncn2n1,-,-,-,-,35,-
COC(=O)CC1CC23OC2(C(=O)c2c(O)cccc2C3=O)C(C)O1 (centres undefined),-,-,-,65,-,-
CCOC(=O)c1ccc(OCC2c3cc(OC)c(OC)cc3CCN2C(=O)C(C)Oc2ccccc2)cc1 (centres undefined),-,-,-,32.4,-,85.3
Cc1cc(C)cc(-n2cnc3cc(C(=O)NCCC4=CCCCC4)ccc32)c1,-,-,63,-,-,-
Cc1ccc(-c2nnc(SCc3noc(CCC(=O)Nc4ccccc4)n3)o2)cc1,-,-,-,-,40.0,-
Cc1ccc(C(N)=O)c(OC(C)C(=O)N2CCCCCC2)c1 (centres undefined),-,-,-,-,-,-
O=C(CN1CN(c2ccc(F)cc2)c2ncccc2S1(=O)=O)Nc1ccccc1F,-,-,-,-,-,-
CCc1nc2cc3c(cc2n1CC(=O)N1CCCCC1)OCCO3,-,-,-,-,-,-
Cc1ccccc1CSCC(=O)Nc1ccc2[nH]c(=O)[nH]c2c1,-,-,32.3,45.2,41.9,-
COc1ccccc1NC(=O)COC(=O)Cc1c[nH]c2ccccc12,-,-,-,-,-,-
CCN(CCO)c1ncnc2c1sc1nc(-c3ccccc3)c3c(c12)CCC3,-,-,-,33,-,-
CC(NC(=O)COc1ccccc1)c1nc(-c2ccc(Cl)cc2)no1 (centres undefined),-,-,-,-,-,-
c1ccc(CNc2ccc(-c3nc(-c4ccccc4)no3)nn2)cc1,-,-,-,-,-,42
CCOc1ccc(C(CC(=O)Nc2cc(C)ccn2)N2Cc3ccccc3C2=O)cc1OC (centres undefined),-,-,-,44,34,-
COc1ccc(CCNc2ncnc3c2sc2nc(N4CCCC4)c4c(c23)CC(C)(C)OC4)cc1OC,-,-,-,-,-,-
CC(=O)c1cc2c(cc1NC(=O)c1oc3c(c1C)-c1[nH]ncc1CC3)OCO2,-,-,-,43,-,31
O=C(c1ccccc1)N(Cc1ccncc1)c1nc2ccc(Cl)cc2s1,-,-,-,-,-,-
COc1ccc(CCn2c(-c3ccccc3)cn3c4c(=O)n(C)c(=O)n(C)c4nc23)cc1OC,-,-,-,-,39,-
COc1cccc(N2CCN(c3ccc4nnc(CCC(=O)N5CCc6ccccc6C5)n4n3)CC2)c1,-,-,39.2,71.6,47.8,-
COc1cccc(OCC(O)CNc2ccc(Cl)cc2)c1 (centres undefined),-,-,-,-,-,37
Cc1ccccc1OCCCn1c(C2CC(=O)N(Cc3ccccc3)C2)nc2ccccc21 (centres undefined),-,-,-,-,49,-
COc1cc2c(=O)c(C(=O)c3ccc(F)cc3)cn(CC(=O)Nc3ccc4c(c3)OCCO4)c2cc1OC,-,-,-,37,-,-
Cc1ccc2nc(-c3ccc(NC(=O)COC(=O)CCC(=O)Nc4sc5c(c4C(N)=O)CCC5)cc3)sc2c1,-,-,-,-,-,47.1
Cc1ccc(CNC(=O)c2ccc3nn(CC(=O)Nc4ccccc4F)c(=O)n3c2)cc1,-,-,-,-,-,67
CNS(=O)(=O)c1cc(-c2ccc(Nc3ccc(OC)cc3)nn2)ccc1C,-,-,-,-,-,-

# From PubChem
